# Assay outcomes (PubChem BioAssay)
# PNC assembly inh: blocks assembly of the perinucleolar compartment | hit rate 3.1% among 140,000 | PC3M PTB-GFP, PNC prevalence imaging, 16 h; stronger effect = lower value | activity change (PNC), negative = inhibition, % at 10 µM;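 active = readout at or below -70, meaning at least 70% loss of cells showing the perinucleolar compartment, a nuclear body marking cancer cells; inconclusive = readout between -30 and a set limit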;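 note: plate controls were DMSO wells for no effect and camptothecin positive control wells for full effect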
#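 PC3M cells stably expressing PTB-GFP, 750–1000 cells/well, treated 16 h at 37 °C with compound (23 nl of library stock), in duplicate. After paraformaldehyde fixation and Hoechst stain, imaged at 20x; PNC prevalence scored by image analysis.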
# IMPase Li cell: IMPase inhibition in cells with lithium potentiation | CHO-M1 cells, IP1 TR-FRET (IP-One), carbachol + lithium | Potency, µM (series often up to 59.4 µM), without a hit: at the highest dose activity, negative = IMPase inhibition, hits mostly inhibitors | hit rate 0.35% among 210,000 | AID 1457; active = well fitted curve in the direction sought with a large enough effect; inconclusive = small, poorly fitted or top-dose-only effect, or another doubt; inactive = no such curve, though single readings can be large; an effect the other way counts as inactive or inconclusive;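 note: IP1 builds up when IMPase is blocked and the TR-FRET signal falls; potency is the fitted concentration of half-maximal effect; plate controls were basal vehicle for no effect and high inhibitor control for full effect; nearly all actives have a fitted effect of over 50% in size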
#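 CHO cells stably expressing M1 receptor (2000/well) were cultured 16–30 h, then exposed to compounds with a small lithium addition for 30 min at 37C. IP1 was measured by TR-FRET competition; AC50 from Hill fits.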
# ALOX12 inhib: blocks human 12-lipoxygenase activity | P18054 | AID 1452 | purified 12-hLO, xylenol orange hydroperoxide absorbance | Potency, µM (series often up to 57.1 µM), inactives show at the top dose activity change, negative = inhibition, usual class: inhibitors | hit rate 0.12% among 150,000; active = well fitted curve in the direction sought with a large enough effect; inconclusive = small, poorly fitted or top-dose-only effect, or another doubt; inactive = no such curve, though single readings can be large; an effect the other way counts as inactive or inconclusive; note: potency is the fitted concentration of half-maximal effect; nearly all actives have a fitted effect of over 55% in size
# Target sequence (P18054 whole entry, looked up): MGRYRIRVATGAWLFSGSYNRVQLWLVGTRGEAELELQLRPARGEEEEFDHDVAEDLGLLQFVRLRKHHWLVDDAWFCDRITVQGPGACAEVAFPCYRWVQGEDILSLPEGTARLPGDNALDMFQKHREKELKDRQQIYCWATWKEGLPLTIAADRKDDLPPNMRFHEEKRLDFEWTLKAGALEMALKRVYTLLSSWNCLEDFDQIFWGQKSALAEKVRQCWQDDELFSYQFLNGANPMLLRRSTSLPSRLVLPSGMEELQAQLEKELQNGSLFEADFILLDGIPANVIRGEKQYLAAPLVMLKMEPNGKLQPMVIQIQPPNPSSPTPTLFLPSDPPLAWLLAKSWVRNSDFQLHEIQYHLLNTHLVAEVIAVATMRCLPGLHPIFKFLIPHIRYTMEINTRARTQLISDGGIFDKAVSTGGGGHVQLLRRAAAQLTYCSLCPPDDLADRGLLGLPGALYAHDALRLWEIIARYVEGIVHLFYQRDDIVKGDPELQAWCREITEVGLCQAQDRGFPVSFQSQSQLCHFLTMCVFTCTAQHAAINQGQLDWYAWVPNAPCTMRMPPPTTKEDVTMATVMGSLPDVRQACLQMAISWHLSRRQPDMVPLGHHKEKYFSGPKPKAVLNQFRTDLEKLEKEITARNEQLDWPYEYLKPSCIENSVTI
#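 Purified human 12hLO (150 nM final) was preincubated with compounds for 15 min at room temperature in 25 mM Hepes pH 7.0, 0.01% Triton X-100, then reacted with 40 uM arachidonic acid for 30 min. Hydroperoxide was detected with ferrous iron/xylenol orange.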
# ALDH1A1 block: blocks purified human ALDH1A1 activity; P00352; Purified ALDH1A1, NADH fluorescence, propionaldehyde substrate; Potency, µM (series often up to 75.3 µM), for inactives: at the highest dose activity, negative = inhibition, actives largely listed as inhibitors; hit rate 7.3% among 220,000;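 note: potency is the fitted concentration of half-maximal effect; plate controls were no enzyme wells and a reference inhibitor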
# IMPase cell inh: IMPase inhibition in cells; P97697; CHO-M1 cells, IP1 accumulation, HTRF TR-FRET ratio; inhibition (IP1 accumulation), % at 46.1 µM; 120,000 tested, under 10 active; AID 901; active = well fitted curve in the direction sought with a large enough effect in the signal ratio, not every such curve was filed as active; inconclusive = small, poorly fitted or top-dose-only effect, or a change in a side signal; inactive = no such curve, though single readings can be large or run the other way; the % refers to the signal ratio;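 note: cells stimulated with carbachol in lithium chloride buffer; plate controls were DMSO basal wells for no effect and reference inhibitor wells for full effect; higher means more IMPase inhibition seen as more IP1 and lower FRET ratio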
#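 Cellular IMPase inhibition is scored as a rise in cytosolic IP1, detected by competitive TR-FRET between d2-labelled IP1 and a europium anti-IP1 antibody. M1-expressing CHO cells were stimulated with carbachol for 30 min at 37C, with lithium (50 mM LiCl) present in the buffer.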
# HPGD block: inhibitors of human 15-hydroxyprostaglandin dehydrogenase (HPGD). purified HPGD, NADH fluorescence kinetic, PGE2 substrate. hit rate 4.3% among 150,000. AID 894. Potency, µM, inactives show at the top dose activity change, negative = inhibition, actives largely listed as inhibitors; note: potency is the fitted concentration of half-maximal effect
#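 NADH formation kinetics: reaction with 30 uM PGE2 and 1 mM NAD+ (final), 20 nM enzyme, Tris-HCl pH 8 with Tween 20, after 15 min compound preincubation at room temperature. Fluorescence change, last versus first of five reads.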
# * = called active by the depositor; ? = inconclusive; . = no result given; [ ] = dose if it differs, or a comment. The list is not random: actives were taken first. Their share in the collection is about 11%. Unless noted, calls come from the whole dose curve; as a rule, active = well fitted inhibition curve with a large enough effect (not every such curve was filed as active); inconclusive = small, poorly fitted or top-dose-only effect, or another doubt; inactive = no such curve, though single readings can be large or run the other way. Unless noted, % is set by controls: 0 for no effect and ±100 for the full control effect.
SMILES,PNC assembly inh,IMPase Li cell,ALOX12 inhib,ALDH1A1 block,IMPase cell inh,HPGD block
Cc1cc(C)nc(SCC(=O)NN=C2CCCC2)n1,.,5%,.,-15%,.,.
COc1ccc(C2CC(=O)N(CCCN(C)CCc3ccc(OC)c(OC)c3)C2)cc1 (configuration not stated),.,13%,.,14µM*,.,.
OCCNCCO,.,-3%,-4%,?,.,-14%
O=C1CCN(S(=O)(=O)c2ccccc2)C2CCCCC12 (configuration not stated),-86*,3%,0%,?,5,-8%
Cc1ccccc1OCc1nc2ccc(S(=O)(=O)N3CCOCC3)cc2[nH]1,-10,-5%[38.3 µM],2%,10µM*,0,14µM*
CCN1C(=O)N[C@@H](c2cccs2)C(C(C)=O)=C1C,.,-3%,6%[11.4 µM],-6%[13.5 µM],.,-1%
O=C(OC(C(=O)NC1CCCC1)c1ccccc1F)c1ccco1 (configuration not stated),-139*,-10%[38.3 µM],3%,-7%,-4,-8%
CC(=O)C1=C(O)C(=O)N(c2ccc(Br)cn2)C1c1ccccc1F (configuration not stated),5,11µM*,11%,?,-10,-29%
Cc1c(O)ccc(C(=O)COc2ccc(F)cc2)c1O,-21,.,-14%,18µM*,6,.
COc1ccccc1NC(=O)c1ccc(S(=O)(=O)N(C)C)cc1,?,13%[38.3 µM],-3%,-10%,-3,-6%
COc1ccc(-c2nc3cnc(N4CCNCC4)nc3n(CCc3ccccc3)c2=O)cc1,.,0%,4%,?,.,?
COc1ccc(-c2nc3ccccc3n3c(-c4ccccc4)c4c(=O)n(C)c(=O)n(C)c4c23)cc1OC,.,.,.,.,11,.
CCOc1ccc(NC(=O)c2ccccc2O)cc1,-104*,11%,7%,0%,10,-13%
O=C(c1cccc(-c2ccc(O)cc2)c1)N1CCOCC1,18,8%[38.3 µM],3%,-5%,-4,16µM*
Cc1ccc(C(=O)c2oc3ccccc3c2NC(=O)COc2ccc(C(C)(C)C)cc2)cc1,.,.,.,.,5,.
Cc1ccc(S(=O)(=O)N(CC(O)Cn2c3ccccc3c3ccccc32)c2cccc(C(=O)NCCO)c2)cc1 (configuration not stated),.,.,.,.,6,.
COc1cccc([C@@H]2Oc3ccc(OC)cc3[C@H](O)[C@H]2O)c1,.,18%,.,13%,.,-4%
CCCCOC1(c2ccccc2)NC(=S)NN=C1c1ccccc1 (configuration not stated),4,20%[38.3 µM],-25%,0.56µM*,-6,-5%
O=c1[nH]c(SCc2ccc(Cl)cc2)nc2c1CCC2,-9,-7%[38.3 µM],-3%,-5%,-5,4.5µM*
N#CC1=C(N)SC(N)=C(C#N)C1c1ccnc2ccccc12,-14,-28%[38.3 µM],-12%,?,-11,16µM*
O=C1c2ccccc2-c2ccc(N(Cc3ccc(Br)cc3)Cc3ccc(Br)cc3)cc21,.,2%,0%[11.4 µM],1%[13.5 µM],.,-4%
CCOC(=O)c1nnn(-c2nonc2NC(C)=O)c1C,?,28%[38.3 µM],3%,15%,2,-5%
O=C(CSc1nnc(Cc2cccs2)n1-c1ccccc1)Nc1ccc2c(c1)OCCO2,4,24%[38.3 µM],-1%,7.9µM*,2,-10%
Cn1cnc([N+](=O)[O-])c1Sc1nc(N)nc2c1ncn2[C@H]1C[C@H](O)[C@@H](CO)O1,.,11%,5%[11.4 µM],5%[13.5 µM],.,-8%
CCOc1ccc2c(c1)OC(c1ccc(OC)cc1)(C(F)(F)F)NC2=O (configuration not stated),-92*,3%,-1%,11%,8,-9%
Cc1cc2cc(CN(Cc3ccc4c(c3)OCO4)C(=O)c3cnccn3)c3nnnn3c2cc1C,0,8%[38.3 µM],-3%,14µM*,0,-18%
CC1CCC(C(C)C)C(OCC(O)CN2CCCC(C)C2)C1 (configuration not stated),.,12%,.,19%,.,.
COc1ccc(C(=O)CC(=O)c2c(O)cc(OC)cc2OC)cc1,.,.,.,5%[13.5 µM],.,.
O=C(COC(=O)c1ccccc1OCc1ccc(Cl)cc1)NC1CC1,8,0%[38.3 µM],3%,-3%,5,-10%
